# The supplement of paper PMC10849652
# Of roughly 7,900 targets only a part is listed; those with a hit were picked by preference. About 0.6% of all pairs of compound and target were hits. Values without a mark were called inactive.
# What was measured:
# Assay in all cases: log2 fold change, soluble protein after heating vs DMSO (PISA); higher = thermal stabilisation; K562 cells, 10 uM, 30 min; active = over 0.2 and 3.5 SD of the protein, either way, in both replicates (recomputed)
# [1] = compound: CC1=C(C=C(C=C1)NC(=O)C2=CC(=CC=C2)C(C)(C)C#N)NC3=CC4=C(C=C3)N=CN(C4=O)C
# Method in brief: (§1)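 K562 cells at 2×10^6 cells/mL were treated with 10 μM compound for 30 min. Aliquots were heated for 3 min across 48°C-58°C, pooled, and extracted in PBS with 0.5% NP-40 at 4°C; soluble protein was the supernatant after 21,000xg for 90 min. Soluble protein was quantified by TMTpro 16plex LC-MS/MS with channel sums equalised, and reported as log2 fold change in thermal stability against DMSO controls, with values from duplicates.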
# [2] = compound: CC1=C(C=C(C=C1)NC(=O)C2=CC(=CC=C2)N(C)C)NC(=O)C3=CC=C(C=C3)O
# Method in brief: as §1
# [3] = compound: CC1=CC=C(C=C1)SC2=C3C=C(SC3=CN=C2)C(=O)N
# Method in brief: as §1
# [4] = compound: CC1=NC(=CC=C1)C2=C(N=C(N2)C(C)(C)C)C3=CC4=NC=CN=C4C=C3
# Method in brief: as §1
# Nexturastat A = compound: CCCCN(Cc1ccc(C(=O)NO)cc1)C(=O)Nc1ccccc1 [Nexturastat A]
# Method in brief: as §1
# vemurafenib = compound: CCCS(=O)(=O)Nc1ccc(F)c(C(=O)c2c[nH]c3ncc(-c4ccc(Cl)cc4)cc23)c1F [vemurafenib]
# Method in brief: as §1
# [5] = compound: CCCS(=O)(=O)Nc1ccc(F)c(C(=O)c2c[nH]c3ncc(Cl)cc23)c1F
# Method in brief: as §1
# [6] = compound: CCCc1cc(C)[nH]c(=O)c1CNC(=O)c1cc(-c2ccnc(N3CCN(C)CC3)c2)cc2c1cnn2C(C)C
# Method in brief: as §1
# givinostat = compound: CCN(CC)Cc1ccc2cc(COC(=O)Nc3ccc(C(=O)NO)cc3)ccc2c1 [givinostat]
# Method in brief: as §1
# barasertib = compound: CCN(CCCOc1ccc2c(Nc3cc(CC(=O)Nc4cccc(F)c4)[nH]n3)ncnc2c1)CCOP(=O)(O)O [barasertib]
# Method in brief: as §1
# [7] = compound: CC[C@@H]1C(=O)N(C)c2cnc(Nc3ccc(C(=O)NC4CCN(C)CC4)cc3OC)nc2N1C1CCCC1
# Method in brief: as §1
# volasertib = compound: CC[C@@H]1C(=O)N(C)c2cnc(Nc3ccc(C(=O)N[C@H]4CC[C@H](N5CCN(CC6CC6)CC5)CC4)cc3OC)nc2N1C(C)C [volasertib]
# Method in brief: as §1
# [8] = compound: CC[C@H](C)N1C=C(C2=C(C=C(C=C21)C3=CN=C(C=C3)N4CCNCC4)C(=O)NCC5=C(C=C(NC5=O)C)C)C
# Method in brief: as §1
# epoxomicin = compound: CC[C@H](C)[C@@H](C(=O)N[C@@H]([C@@H](C)O)C(=O)N[C@@H](CC(C)C)C(=O)[C@]1(CO1)C)NC(=O)[C@H]([C@@H](C)CC)N(C)C(=O)C [epoxomicin]
# Method in brief: as §1
# [9] = compound: CCn1c(C(=O)N(C2CC2)C2CC2)cc2c3c(ncn3C)c(Nc3cc(C)n(C)n3)nc21
# Method in brief: as §1
# [10] = compound: CCn1cc(-c2ccnc3[nH]c(-c4cccc(CN(C)C)c4)cc23)c(-c2ccc(NC(=O)N(C)C)cc2)n1
# Method in brief: as §1
# [11] = compound: CN(C)CC(=O)Nc1ccc2[nH]c(=O)c3ccccc3c2c1
# Method in brief: as §1
# rosiglitazone = compound: CN(CCOC1=CC=C(C=C1)C[C@H]2C(=O)NC(=O)S2)C3=CC=CC=N3 (racemic) [rosiglitazone]
# Method in brief: as §1
# [12] = compound: CN1C2=C(C3=C1C(=O)N(N=C3)CC4=CC(=CC=C4)N)SC(=C2)S(=O)C
# Method in brief: as §1
# [13] = compound: CN1CCC(CNc2ccc3ncc(-c4cccc(OC(F)(F)F)c4)n3n2)CC1
# Method in brief: as §1
# Chain of UniProt Q8NBW4 (Q8NBW4 whole entry, looked up): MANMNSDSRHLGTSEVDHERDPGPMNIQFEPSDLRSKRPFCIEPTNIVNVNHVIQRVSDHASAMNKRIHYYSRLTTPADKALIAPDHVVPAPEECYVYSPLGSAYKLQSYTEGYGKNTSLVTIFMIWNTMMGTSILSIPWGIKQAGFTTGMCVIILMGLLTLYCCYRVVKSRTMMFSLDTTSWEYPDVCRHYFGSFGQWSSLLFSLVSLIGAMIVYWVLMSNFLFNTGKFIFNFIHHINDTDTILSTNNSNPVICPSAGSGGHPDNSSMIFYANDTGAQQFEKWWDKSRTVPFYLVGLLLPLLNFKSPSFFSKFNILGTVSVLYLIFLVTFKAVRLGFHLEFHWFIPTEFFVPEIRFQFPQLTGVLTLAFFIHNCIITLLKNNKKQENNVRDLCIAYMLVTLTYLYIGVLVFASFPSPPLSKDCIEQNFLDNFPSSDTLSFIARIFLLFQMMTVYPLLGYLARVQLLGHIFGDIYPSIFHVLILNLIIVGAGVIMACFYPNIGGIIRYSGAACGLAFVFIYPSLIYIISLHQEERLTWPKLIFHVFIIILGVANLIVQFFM
# Chain of UniProt Q13586 (Q13586 whole entry, looked up): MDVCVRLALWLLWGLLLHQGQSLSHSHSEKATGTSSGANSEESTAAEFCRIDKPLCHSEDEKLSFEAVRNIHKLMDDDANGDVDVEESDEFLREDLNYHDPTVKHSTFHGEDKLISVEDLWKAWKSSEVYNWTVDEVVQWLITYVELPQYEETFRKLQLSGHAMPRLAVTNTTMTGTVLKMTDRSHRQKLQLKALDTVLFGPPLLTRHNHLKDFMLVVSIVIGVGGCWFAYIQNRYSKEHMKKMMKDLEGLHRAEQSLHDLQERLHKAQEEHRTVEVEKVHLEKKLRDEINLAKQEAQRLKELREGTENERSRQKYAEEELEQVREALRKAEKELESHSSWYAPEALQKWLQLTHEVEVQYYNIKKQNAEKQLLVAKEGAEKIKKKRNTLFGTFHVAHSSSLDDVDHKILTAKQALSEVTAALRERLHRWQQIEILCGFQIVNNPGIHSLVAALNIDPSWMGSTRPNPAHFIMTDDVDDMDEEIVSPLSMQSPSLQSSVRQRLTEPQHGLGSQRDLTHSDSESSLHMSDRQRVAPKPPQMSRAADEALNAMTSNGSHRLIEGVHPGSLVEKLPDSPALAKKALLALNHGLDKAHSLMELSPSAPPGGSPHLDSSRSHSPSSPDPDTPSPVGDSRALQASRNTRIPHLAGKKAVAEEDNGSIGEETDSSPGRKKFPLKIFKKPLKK
# Chain of UniProt Q15796 (Q15796 whole entry, looked up): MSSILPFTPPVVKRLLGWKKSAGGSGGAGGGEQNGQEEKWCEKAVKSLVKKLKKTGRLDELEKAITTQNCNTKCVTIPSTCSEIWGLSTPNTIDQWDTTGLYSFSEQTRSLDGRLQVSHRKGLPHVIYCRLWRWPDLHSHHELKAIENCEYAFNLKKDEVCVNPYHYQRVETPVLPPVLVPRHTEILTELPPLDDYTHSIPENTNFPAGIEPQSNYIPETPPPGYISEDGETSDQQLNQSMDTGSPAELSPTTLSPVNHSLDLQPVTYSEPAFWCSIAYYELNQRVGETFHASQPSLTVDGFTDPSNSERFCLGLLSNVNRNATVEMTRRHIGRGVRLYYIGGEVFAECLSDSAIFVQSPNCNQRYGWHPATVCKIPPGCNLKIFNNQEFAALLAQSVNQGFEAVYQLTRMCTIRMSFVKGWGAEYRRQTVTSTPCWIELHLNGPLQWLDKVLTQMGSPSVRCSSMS
# Chain of UniProt Q08170 (Q08170 whole entry, looked up): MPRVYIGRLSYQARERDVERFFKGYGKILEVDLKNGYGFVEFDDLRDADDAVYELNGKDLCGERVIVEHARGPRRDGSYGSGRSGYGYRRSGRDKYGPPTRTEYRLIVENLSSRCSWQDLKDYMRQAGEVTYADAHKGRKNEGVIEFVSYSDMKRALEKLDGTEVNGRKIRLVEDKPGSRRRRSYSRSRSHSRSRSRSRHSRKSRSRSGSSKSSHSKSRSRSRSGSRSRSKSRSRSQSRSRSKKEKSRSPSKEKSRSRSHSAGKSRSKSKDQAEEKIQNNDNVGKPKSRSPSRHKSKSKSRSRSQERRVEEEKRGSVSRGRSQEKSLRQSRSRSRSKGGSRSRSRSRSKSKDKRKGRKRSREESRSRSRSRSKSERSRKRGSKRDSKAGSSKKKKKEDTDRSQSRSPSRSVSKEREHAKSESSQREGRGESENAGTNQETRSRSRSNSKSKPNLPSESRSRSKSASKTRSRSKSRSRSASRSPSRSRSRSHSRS
# Chain of UniProt O15198 (O15198 whole entry, looked up): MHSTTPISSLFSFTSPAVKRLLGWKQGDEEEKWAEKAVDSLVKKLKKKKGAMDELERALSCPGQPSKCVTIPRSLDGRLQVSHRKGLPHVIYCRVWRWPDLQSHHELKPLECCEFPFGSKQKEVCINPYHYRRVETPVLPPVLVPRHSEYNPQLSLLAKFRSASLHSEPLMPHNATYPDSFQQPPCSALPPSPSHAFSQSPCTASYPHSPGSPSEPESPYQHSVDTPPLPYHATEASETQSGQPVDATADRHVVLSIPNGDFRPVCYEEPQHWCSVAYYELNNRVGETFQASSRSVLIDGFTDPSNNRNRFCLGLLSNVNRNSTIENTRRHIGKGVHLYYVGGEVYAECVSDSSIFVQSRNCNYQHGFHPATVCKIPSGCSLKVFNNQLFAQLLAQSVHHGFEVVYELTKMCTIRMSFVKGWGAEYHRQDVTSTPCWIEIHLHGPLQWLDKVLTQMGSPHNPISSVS
# Chain of UniProt Q8WVK2 (Q8WVK2 whole entry, looked up): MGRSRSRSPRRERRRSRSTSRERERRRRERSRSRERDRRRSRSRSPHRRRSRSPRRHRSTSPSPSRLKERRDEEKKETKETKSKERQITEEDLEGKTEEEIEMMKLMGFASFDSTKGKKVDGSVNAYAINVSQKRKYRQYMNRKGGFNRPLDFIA
# Chain of UniProt Q9BTW9 (Q9BTW9 whole entry, looked up): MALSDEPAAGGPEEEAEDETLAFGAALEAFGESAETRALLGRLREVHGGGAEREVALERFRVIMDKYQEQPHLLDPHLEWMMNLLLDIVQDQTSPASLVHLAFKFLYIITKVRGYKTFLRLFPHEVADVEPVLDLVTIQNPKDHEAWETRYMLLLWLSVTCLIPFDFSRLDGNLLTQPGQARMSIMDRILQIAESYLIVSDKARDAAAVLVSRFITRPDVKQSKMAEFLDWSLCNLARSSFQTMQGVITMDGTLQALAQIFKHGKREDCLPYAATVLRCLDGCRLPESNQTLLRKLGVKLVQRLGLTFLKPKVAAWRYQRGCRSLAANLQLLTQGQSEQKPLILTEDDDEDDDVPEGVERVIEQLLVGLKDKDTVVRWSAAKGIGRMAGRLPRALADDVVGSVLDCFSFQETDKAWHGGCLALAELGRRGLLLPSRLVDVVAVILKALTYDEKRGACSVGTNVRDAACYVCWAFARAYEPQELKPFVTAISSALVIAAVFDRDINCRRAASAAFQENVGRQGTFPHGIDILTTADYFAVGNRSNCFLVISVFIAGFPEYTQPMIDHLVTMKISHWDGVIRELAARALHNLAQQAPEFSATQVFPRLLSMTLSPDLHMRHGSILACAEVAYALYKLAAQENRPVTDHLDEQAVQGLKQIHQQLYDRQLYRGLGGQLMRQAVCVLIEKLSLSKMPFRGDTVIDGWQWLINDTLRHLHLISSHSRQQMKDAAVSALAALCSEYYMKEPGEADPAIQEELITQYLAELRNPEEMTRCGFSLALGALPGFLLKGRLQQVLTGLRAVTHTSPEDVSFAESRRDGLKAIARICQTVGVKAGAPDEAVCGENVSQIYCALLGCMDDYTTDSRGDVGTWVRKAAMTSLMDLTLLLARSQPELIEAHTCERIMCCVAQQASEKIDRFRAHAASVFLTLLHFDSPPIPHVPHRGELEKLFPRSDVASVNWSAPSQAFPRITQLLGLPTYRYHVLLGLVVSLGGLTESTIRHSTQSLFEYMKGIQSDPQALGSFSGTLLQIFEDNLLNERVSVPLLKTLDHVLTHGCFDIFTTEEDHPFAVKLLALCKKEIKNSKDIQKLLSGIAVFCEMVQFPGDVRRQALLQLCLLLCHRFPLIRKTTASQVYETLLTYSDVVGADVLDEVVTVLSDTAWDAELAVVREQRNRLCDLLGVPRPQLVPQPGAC
# Chain of UniProt O43815 (O43815 whole entry, looked up): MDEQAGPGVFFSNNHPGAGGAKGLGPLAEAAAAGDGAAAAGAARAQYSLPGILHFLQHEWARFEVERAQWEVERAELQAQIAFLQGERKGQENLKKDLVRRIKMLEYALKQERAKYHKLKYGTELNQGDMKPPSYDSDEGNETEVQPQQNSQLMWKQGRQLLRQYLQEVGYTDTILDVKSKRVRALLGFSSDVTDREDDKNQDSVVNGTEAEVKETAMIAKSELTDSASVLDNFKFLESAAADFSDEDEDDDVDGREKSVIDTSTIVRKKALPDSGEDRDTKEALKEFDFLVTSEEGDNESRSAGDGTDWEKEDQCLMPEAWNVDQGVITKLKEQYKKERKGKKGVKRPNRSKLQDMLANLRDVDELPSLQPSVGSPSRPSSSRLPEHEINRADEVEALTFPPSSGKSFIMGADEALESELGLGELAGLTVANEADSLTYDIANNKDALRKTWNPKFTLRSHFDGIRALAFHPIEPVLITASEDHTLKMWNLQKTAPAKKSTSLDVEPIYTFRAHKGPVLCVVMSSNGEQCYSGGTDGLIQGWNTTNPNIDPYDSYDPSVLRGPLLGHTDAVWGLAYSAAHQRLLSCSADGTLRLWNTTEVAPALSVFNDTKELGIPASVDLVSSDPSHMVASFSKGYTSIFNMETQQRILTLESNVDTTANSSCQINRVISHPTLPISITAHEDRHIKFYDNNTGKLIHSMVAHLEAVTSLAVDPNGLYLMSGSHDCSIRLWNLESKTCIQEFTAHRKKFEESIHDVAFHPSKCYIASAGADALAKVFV
# Chain of UniProt Q9UMY4 (Q9UMY4 whole entry, looked up): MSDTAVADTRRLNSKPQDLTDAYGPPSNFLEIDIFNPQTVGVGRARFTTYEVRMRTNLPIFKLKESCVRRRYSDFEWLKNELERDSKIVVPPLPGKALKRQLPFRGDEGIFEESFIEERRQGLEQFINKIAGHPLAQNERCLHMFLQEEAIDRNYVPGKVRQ
Target,log2 fold change [1],log2 fold change [2],log2 fold change [3],log2 fold change [4],log2 fold change (Nexturastat A),log2 fold change (vemurafenib),log2 fold change [5],log2 fold change [6],log2 fold change (givinostat),log2 fold change (barasertib),log2 fold change [7],log2 fold change (volasertib),log2 fold change [8],log2 fold change (epoxomicin),log2 fold change [9],log2 fold change [10],log2 fold change [11],log2 fold change (rosiglitazone),log2 fold change [12],log2 fold change [13]
SLC38A9 (UniProt Q8NBW4),0.075,0.007,-0.05,0.023,0.088,-0.036,-0.012,-0.105,0.021,-0.006,-0.013,-0.003,-0.022,-0.02,0.007,0.055,-0.039,0.003,0.029,-0.197
SNRNP27 (UniProt Q8WVK2),-0.015,-0.006,-0.008,0.007,-0.02,-0.031,-0.021,-0.361,-0.032,-0.039,0.029,0.014,-0.08,0.01,0.051,0.038,0.005,-0.027,0.051,-0.032
SLK isoform 2 (UniProt Q9H2G2),-0.078,-0.07,0.051,0.02,-0.007,0.03,0.092,0.026,0,0.047,-0.095,-0.161,0.05,0.052,-0.002,-0.271 (active),-0.016,0.041,-0.022,-0.152
SUCLG1 (UniProt P53597),-0.02,-0.008,-0.001,0.025,-0.032,0.009,0,-0.006,-0.102,0.019,0.008,-0.044,0.063,0.031,-0.013,-0.012,-0.027,0.037,-0.041,-0.097
SNX12 isoform 1 (UniProt Q9UMY4),-0.021,-0.006,0.032,0.024,-0.082,0.054,0.059,0.008,0.004,0.062,-0.124,-0.252 (active),0.069,0.028,-0.068,0.043,-0.012,0.058,0.045,-0.275 (active)
SLC6A6 (UniProt P31641),0.017,0.014,0.011,0.028,-0.062,0.066,-0.01,-0.176,0.014,-0.018,-0.011,0.01,0,0.135,0.024,-0.053,-0.012,-0.011,-0.02,0.084
SLC4A2 (UniProt P04920),0.04,0.008,0.039,-0.017,0.046,0.002,0.035,-0.043,0.037,0.045,0.039,-0.071,-0.044,0.029,-0.021,-0.028,0.022,0.066,0.035,-0.018
SRSF4 (UniProt Q08170),0.042,-0.001,-0.067,-0.032,0.074,-0.027,0.017,0.224,0.052,-0.064,0.091,-0.001,0.011,-0.175,-0.068,0.115,-0.09,-0.09,0.205,0.087
TBCD (UniProt Q9BTW9),0.016,0.003,0.025,0.052,-0.051,0.005,0.02,-0.007,0.012,0.019,-0.061,-0.315 (active),0.074,-0.012,0.028,-0.002,0.033,0.016,-0.044,-0.094
SULT1A1 (UniProt P50225),0.015,0.162,-0.022,0.025,-0.023,0.135,0.037,0.092,0.044,0.068,-0.159,-0.445 (active),0.091,0.026,-0.056,-0.106,0.105,0.025,0.072,-0.208
TARBP1 (UniProt Q13395),0.069,0.001,0.002,-0.01,0.016,0.036,-0.062,-0.067,-0.017,0.023,-0.022,-0.337 (active),-0.107,0.121,0.018,0.077,-0.012,0.013,0.001,-0.027
STIM1 (UniProt Q13586),0.014,0.003,0.028,0.045,-0.066,-0.006,0.034,-0.015,0.009,0.008,-0.116,-0.206,0.025,0.028,0.004,0.023,0.007,0.037,-0.047,-0.195
STRN (UniProt O43815),-0.019,-0.046,0.019,-0.024,0.001,0.073,0.035,-0.038,0.002,0.045,-0.031,-0.031,0.026,0.046,0.007,-0.046,0.02,0.003,-0.031,0.073
SMAD2 (UniProt Q15796),0.036,-0.034,0.01,0.052,-0.382,-0.016,0.04,-0.027,0.047,0.047,-0.067,-0.347 (active),0.065,0.11,-0.032,-0.014,0.014,0.078,-0.158,-0.018
SMAD9 (UniProt O15198),-0.012,0.029,0.005,0.028,0.04,0.122,0.104,-0.032,0.108,0.054,0.059,-0.417 (active),-0.137,0.026,-0.006,0.035,0.043,0.13,-0.087,-0.261
SLC9A6 isoform 2 (UniProt Q92581),-0.035,0.024,-0.002,-0.012,-0.061,0.024,0,-0.063,-0.01,0.018,0.047,-0.081,0.009,-0.013,-0.003,-0.003,-0.026,-0.013,-0.039,-0.071
